# From PubChem BioAssay (Tox21)
# Values joined by “and” are separate entries in the source; they are usually repeats but may differ in a detail not shown here. Equal entries are not always repeated. Inconclusive results are not listed. Where a call stands in place of a potency, no number is given. More than one record can exist for a structure, and the calls need not agree. Active and inactive are the calls of the source. Calls follow the shape of the dose curve; as a rule, active = well fitted curve in the direction sought with a large enough effect in the repeat runs; inconclusive = weak or mixed curves; inactive = no such curve, though single readings can be large; an effect the other way counts as inactive or inconclusive.
# Experiments:
# [1] = A CellTox Green Cytotoxicity Assay to monitor cytotoxicity in HEK293 cells - 40 hour (AID 1224871); also: nearly all actives have a fitted effect of over 45% in size; also: potency is read from the fitted curve at half-maximal effect
# Summary of the method: (§1)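 Real-time, in one plate: 600 HEK293 cells/well with dead-cell DNA dye, pinned compound after 5 h, 37 C incubation over 40 h; viable cells give no appreciable fluorescence.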
# [2] = qHTS RealTime-Glo MT Cell Viability Assay in HepG2 cells - 8 hour (AID 1224873); also: nearly all actives have a fitted effect of over 55% in size
# Summary of the method: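 HepG2 cells mixed with RealTime-Glo MT reagents (NanoLuc plus cell-permeant prosubstrate) were seeded at 600 cells/well, incubated 5 h at 37 C/5% CO2, then pinned with compounds in DMSO; nonlytic luminescence tracked viability during 40 h treatment.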
# [3] = qHTS RealTime-Glo MT Cell Viability Assay in HEK293 cells - 40 hour (AID 1224874); conditions: RealTime-Glo luminescence; max response: stronger effect = lower value; also: nearly all actives have a fitted effect of over 50% in size; also: potency is read from the fitted curve at half-maximal effect
# Summary of the method: (§2)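 Kinetic, non-lysing viability readout. Seed HEK293 (600/well) with reagent, incubate 5 h at 37 C/5% CO2, pin 23 nL compound in DMSO, incubate at 37 C, read luminescence at 0, 8, 16, 24, 32, 40 h.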
# [4] = A CellTox Green Cytotoxicity Assay to monitor cytotoxicity in HEK293 cells - 24 hour (AID 1224875); also: series mostly up to about 77 µM; nearly all actives have a fitted effect of over 45% in size
# Summary of the method: as §1
# [5] = A CellTox Green Cytotoxicity Assay to monitor cytotoxicity in HepG2 cells - 16 hour (AID 1224876); also: nearly all actives have a fitted effect of over 45% in size; also: potency is read from the fitted curve at half-maximal effect
# Summary of the method: (§3)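 Cytotoxicity was tracked as dead-cell DNA fluorescence in HepG2 cells treated with test compounds at 37 C; each time-point value comes from one kinetic series spanning 0, 8, 16, 24, 32 and 40 h.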
# [6] = qHTS RealTime-Glo MT Cell Viability Assay in HepG2 cells - 32 hour (AID 1224877); also: nearly all actives have a fitted effect of over 55% in size; also: potency is read from the fitted curve at half-maximal effect
# Summary of the method: (§4)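 HepG2 cells were seeded at 600 cells/well together with NanoLuc luciferase and a cell-permeant prosubstrate, preincubated 5 h at 37 C/5% CO2, then pin-dosed with compounds in DMSO. Nonlytic luminescence from viable cells was read at each time point.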
# [7] = A CellTox Green Cytotoxicity Assay to monitor cytotoxicity in HepG2 cells - 24 hour (AID 1224878); also: nearly all actives have a fitted effect of over 45% in size; also: potency is read from the fitted curve at half-maximal effect
# Summary of the method: as §3
# [8] = A CellTox Green Cytotoxicity Assay to monitor cytotoxicity in HepG2 cells - 40 hour (AID 1224879); also: nearly all actives have a fitted effect of over 40% in size
# Summary of the method: as §3
# [9] = qHTS RealTime-Glo MT Cell Viability Assay in HEK293 cells - 0 hour (AID 1224880)
# Summary of the method: as §2
# [10] = A CellTox Green Cytotoxicity Assay to monitor cytotoxicity in HEK293 cells - 32 hour (AID 1224881); also: nearly all actives have a fitted effect of over 40% in size; also: potency is read from the fitted curve at half-maximal effect
# Summary of the method: as §1
# [11] = A CellTox Green Cytotoxicity Assay to monitor cytotoxicity in HepG2 cells - 0 hour (AID 1224882); also: nearly all actives have a fitted effect of over 35% in size
# Summary of the method: as §3
# [12] = A CellTox Green Cytotoxicity Assay to monitor cytotoxicity in HepG2 cells - 32 hour (AID 1224883); also: nearly all actives have a fitted effect of over 50% in size; also: potency is read from the fitted curve at half-maximal effect
# Summary of the method: as §3
# [13] = A CellTox Green Cytotoxicity Assay to monitor cytotoxicity in HEK293 cells - 8 hour (AID 1224884); also: nearly all actives have a fitted effect of over 35% in size
# Summary of the method: as §1
# [14] = qHTS RealTime-Glo MT Cell Viability Assay in HepG2 cells - 16 hour (AID 1224885); also: nearly all actives have a fitted effect of over 50% in size
# Summary of the method: as §4
# [15] = A CellTox Green Cytotoxicity Assay to monitor cytotoxicity in HEK293 cells - 16 hour (AID 1224888); also: nearly all actives have a fitted effect of over 35% in size
# Summary of the method: as §1
# [16] = qHTS RealTime-Glo MT Cell Viability Assay in HepG2 cells - 0 hour (AID 1224889); also: nearly all actives have a fitted effect of over 50% in size
# Summary of the method: as §4
# [17] = A CellTox Green Cytotoxicity Assay to monitor cytotoxicity in HepG2 cells - 8 hour (AID 1224890); also: nearly all actives have a fitted effect of over 45% in size
# Summary of the method: as §3
# [18] = qHTS RealTime-Glo MT Cell Viability Assay in HEK293 cells - 16 hour (AID 1224872); also: nearly all actives have a fitted effect of over 50% in size; also: potency is read from the fitted curve at half-maximal effect; as to activity change, negative = cytotoxicity: top concentration of the series differs between compounds
# Summary of the method: (§5)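 HEK293 cells were seeded at 600 cells/well together with NanoLuc luciferase and cell-permeant prosubstrate, preincubated 5 h at 37 C/5% CO2, then given compound in DMSO by pintool. Luminescence from viable-cell prosubstrate reduction was read repeatedly over 40 h.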
# [19] = qHTS RealTime-Glo MT Cell Viability Assay in HEK293 cells - 8 hour (AID 1224887); also: nearly all actives have a fitted effect of over 50% in size; also: potency is read from the fitted curve at half-maximal effect; as to activity change, negative = cytotoxicity: top concentration of the series differs between compounds
# Summary of the method: as §2
# [20] = qHTS RealTime-Glo MT Cell Viability Assay in HEK293 cells - 24 hour (AID 1224886); also: nearly all actives have a fitted effect of over 50% in size; also: potency is read from the fitted curve at half-maximal effect; as to activity change, negative = cytotoxicity: top concentration of the series differs between compounds
# Summary of the method: as §5
smiles,measurement,setting,value
Brc1c(Br)c(Br)c(Br)c(Br)c1Br,cytotoxicity increase,[1],4.32% [at 6.97 µM] (inactive)
same,"viability change, negative = cytotoxic",[2],-1.77% [at 6.97 µM] (inactive)
same,max response,[3],23.1% (inactive)
same,activity change,[4],"5.24% [at 6.97 µM, stronger effect = higher value] (inactive)"
same,cytotoxicity increase,[5],-7.6% [at 6.97 µM] (inactive)
same,"activity change, negative = cytotoxic",[6],-8.23% [at 6.97 µM] (inactive)
same,cytotoxicity,[7],-0.215% [at 6.97 µM] (inactive)
same,cytotoxicity increase,[8],-0.0521% [at 6.97 µM] (inactive)
same,"activity change, negative = cytotoxicity",[9],0% [at 6.97 µM] (inactive)
same,cytotoxicity increase,[10],4.45% [at 6.97 µM] (inactive)
same,cytotoxicity,[11],0.332% [at 6.97 µM] (inactive)
same,cytotoxicity increase,[12],0.204% [at 6.97 µM] (inactive)
same,cytotoxicity increase,[13],12.9% [at 6.97 µM] (inactive)
same,"activity change, negative = cytotoxic",[14],-8.35% [at 6.97 µM] (inactive)
same,activity change,[15],"4.52% [at 6.97 µM, stronger effect = higher value] (inactive)"
same,"activity change, negative = cytotoxicity",[16],0.505% [at 6.97 µM] (inactive)
same,cytotoxicity increase,[17],-4.76% [at 6.97 µM] (inactive)
CC[C@H](O)C(C[C@H](C)N(C)C)(c1ccccc1)c1ccccc1,Potency,[1],inactive
same,Potency,[18],inactive
same,outcome,[2],inactive
same,Potency,[4],inactive
same,Potency,[5],inactive
same,Potency,[6],inactive
same,Potency,[7],inactive
same,Potency,[8],inactive
same,Potency,[10],inactive
same,outcome,[11],inactive
same,Potency,[12],inactive
same,Potency,[13],inactive
same,Potency,[14],inactive
same,Potency,[19],inactive
same,Potency,[15],inactive
same,Potency,[17],inactive
BrCCc1ccccc1,Potency,[18],inactive
same,outcome,[2],inactive
same,max response,[3],-1.95% (inactive)
same,Potency,[4],inactive
same,Potency,[5],inactive
same,Potency,[6],inactive
same,Potency,[7],inactive
same,Potency,[8],inactive
same,outcome,[9],inactive
same,Potency,[10],inactive
same,outcome,[11],inactive
same,Potency,[12],inactive
same,Potency,[13],inactive
same,Potency,[14],inactive
same,Potency,[20],inactive
same,Potency,[19],inactive
same,Potency,[15],inactive
same,outcome,[16],inactive
same,Potency,[17],inactive
CC(C)N(Cc1ccccc1)C(=O)C(C)(C)C,Potency,[1],inactive
same,Potency,[18],inactive
same,outcome,[2],inactive
same,max response,[3],-9.28% (inactive)
same,Potency,[4],inactive
same,Potency,[5],inactive
same,Potency,[6],inactive
same,outcome,[9],inactive
same,Potency,[10],inactive
same,outcome,[11],inactive
same,Potency,[13],inactive
same,Potency,[14],inactive
same,Potency,[20],inactive
same,outcome,[16],inactive
same,Potency,[17],inactive
O=C(Cl)CCl,Potency,[18],inactive
same,outcome,[2],inactive
same,max response,[3],0.179% (inactive)
same,Potency,[4],inactive
same,Potency,[5],inactive
same,Potency,[6],inactive
same,Potency,[7],inactive
same,Potency,[8],inactive
same,outcome,[9],inactive
same,Potency,[10],inactive
same,outcome,[11],inactive
same,Potency,[12],inactive
same,Potency,[13],inactive
same,Potency,[14],inactive
same,Potency,[20],inactive
same,Potency,[19],inactive
same,Potency,[15],inactive
same,outcome,[16],inactive
same,Potency,[17],inactive
O=C1C2CC=CCC2C(=O)N1SC(Cl)(Cl)Cl (stereo not drawn),Potency,[1],6.81 µM (active)
same,Potency,[18],3.83 µM (active)
same,Potency,[3],43.5 µM (active) and 3.41 µM (active)
same,Potency,[5],inactive and 42.9 µM (active)
same,Potency,[6],inactive and 21.5 µM (active)
same,Potency,[7],inactive and 12.1 µM (active)
same,outcome,[9],inactive
same,Potency,[10],21.5 µM (active)
same,outcome,[11],inactive
same,Potency,[12],inactive and 9.61 µM (active)
same,Potency,[13],inactive
same,Potency,[20],43.5 µM (active) and 3.41 µM (active)
same,Potency,[19],27.1 µM (active)
same,outcome,[16],inactive
same,Potency,[17],inactive
Cl/C=C/CCl,Potency,[18],inactive
same,outcome,[2],inactive
same,max response,[3],7.85% (inactive)
same,Potency,[4],inactive
same,Potency,[5],inactive
same,Potency,[6],inactive
same,Potency,[7],inactive
same,Potency,[8],inactive
same,outcome,[9],inactive
same,Potency,[10],inactive
same,outcome,[11],inactive
same,Potency,[12],inactive
same,Potency,[13],inactive
same,Potency,[14],inactive
same,Potency,[20],inactive
same,Potency,[19],inactive
same,Potency,[15],inactive
same,outcome,[16],inactive
same,Potency,[17],inactive
N#CC(Br)(Br)C(N)=O,Potency,[1],inactive
same,Potency,[18],inactive
same,outcome,[2],inactive
same,max response,[3],-10% (inactive)
same,Potency,[4],inactive
same,Potency,[6],inactive
same,outcome,[9],inactive
same,Potency,[10],inactive
same,outcome,[11],inactive
same,Potency,[14],inactive
same,Potency,[20],inactive
same,Potency,[19],inactive
same,Potency,[15],inactive
same,Potency,[17],inactive
CCN1CCCC1CNC(=O)C(O)(c1ccccc1)c1ccccc1 (stereo not drawn),Potency,[18],inactive
same,outcome,[2],inactive
same,max response,[3],-2.61% (inactive)
same,Potency,[4],inactive
same,Potency,[5],inactive
same,Potency,[6],inactive
same,Potency,[7],inactive
same,Potency,[8],inactive
same,outcome,[9],inactive
same,Potency,[10],inactive
same,outcome,[11],inactive
same,Potency,[12],inactive
same,Potency,[13],inactive
same,Potency,[20],inactive
same,Potency,[19],inactive
same,Potency,[15],inactive
same,outcome,[16],inactive
same,Potency,[17],inactive
CC(Cc1ccccc1)NCCn1cnc2c1c(=O)n(C)c(=O)n2C (stereo not drawn),Potency,[1],inactive
same,Potency,[18],15.3 µM (active)
same,outcome,[2],inactive
same,Potency,[3],24.2 µM (active)
same,Potency,[4],inactive
same,Potency,[5],inactive
same,Potency,[6],inactive
same,outcome,[9],inactive
same,Potency,[10],inactive
same,outcome,[11],inactive
same,Potency,[12],inactive
same,Potency,[14],inactive
same,Potency,[20],21.6 µM (active)
same,Potency,[19],24.2 µM (active)
same,outcome,[16],inactive
same,Potency,[17],inactive
CC[C@@H](CO)NC(=O)[C@@H]1C=C2c3cccc4c3c(cn4C)C[C@H]2N(C)C1,Potency,[18],inactive
same,outcome,[2],inactive
same,max response,[3],-3.36% (inactive)
same,Potency,[4],inactive
same,Potency,[5],inactive
same,Potency,[6],inactive
same,Potency,[7],inactive
same,Potency,[8],inactive
same,outcome,[9],inactive
same,Potency,[10],inactive
same,outcome,[11],inactive
same,Potency,[12],inactive
same,Potency,[13],inactive
same,Potency,[14],inactive
same,Potency,[20],inactive
same,Potency,[17],inactive
NNCc1ccccc1,Potency,[1],inactive
same,Potency,[18],inactive
same,outcome,[2],inactive
same,Potency,[4],inactive
same,Potency,[5],inactive
same,Potency,[6],inactive
same,Potency,[7],inactive
same,Potency,[8],inactive
same,Potency,[10],inactive
same,outcome,[11],inactive
same,Potency,[12],inactive
same,Potency,[13],inactive
same,Potency,[14],inactive
same,Potency,[19],inactive
same,Potency,[15],inactive
same,outcome,[16],inactive
same,Potency,[17],inactive
CC(C)(C)c1cc(O)ccc1O,Potency,[1],inactive
same,outcome,[2],inactive
same,Potency,[4],inactive
same,Potency,[5],inactive
same,Potency,[6],inactive
same,Potency,[8],inactive
same,outcome,[9],inactive
same,Potency,[10],inactive
same,outcome,[11],inactive
same,Potency,[12],inactive
same,Potency,[13],inactive
same,Potency,[14],inactive
same,Potency,[15],inactive
same,outcome,[16],inactive
same,Potency,[17],inactive
O=c1[nH]c2ccccc2o1,Potency,[18],inactive
same,outcome,[2],inactive
same,max response,[3],-0.283% (inactive)
same,Potency,[4],inactive
same,Potency,[5],inactive
same,Potency,[6],inactive
same,Potency,[7],inactive
same,Potency,[8],inactive
same,Potency,[10],inactive
same,outcome,[11],inactive
same,Potency,[12],inactive
same,Potency,[13],inactive
same,Potency,[14],inactive
same,Potency,[20],inactive
same,Potency,[15],inactive
same,outcome,[16],inactive
same,Potency,[17],inactive
